12-LOX inh – Primary qHTS assay for inhibitors of human arachidonate 12S-lipoxygenase (ALOX12): Round 2 | purified 12hLO, xylenol orange hydroperoxide absorbance | 580,000 compounds, 1.1% hits | Potency, µM (titrated, usually from 108 µM), for inactives: top-dose activity change, negative = inhibition, usual class: inhibitors | AID 1671190, 2021
Target sequence (P18054 whole entry, looked up): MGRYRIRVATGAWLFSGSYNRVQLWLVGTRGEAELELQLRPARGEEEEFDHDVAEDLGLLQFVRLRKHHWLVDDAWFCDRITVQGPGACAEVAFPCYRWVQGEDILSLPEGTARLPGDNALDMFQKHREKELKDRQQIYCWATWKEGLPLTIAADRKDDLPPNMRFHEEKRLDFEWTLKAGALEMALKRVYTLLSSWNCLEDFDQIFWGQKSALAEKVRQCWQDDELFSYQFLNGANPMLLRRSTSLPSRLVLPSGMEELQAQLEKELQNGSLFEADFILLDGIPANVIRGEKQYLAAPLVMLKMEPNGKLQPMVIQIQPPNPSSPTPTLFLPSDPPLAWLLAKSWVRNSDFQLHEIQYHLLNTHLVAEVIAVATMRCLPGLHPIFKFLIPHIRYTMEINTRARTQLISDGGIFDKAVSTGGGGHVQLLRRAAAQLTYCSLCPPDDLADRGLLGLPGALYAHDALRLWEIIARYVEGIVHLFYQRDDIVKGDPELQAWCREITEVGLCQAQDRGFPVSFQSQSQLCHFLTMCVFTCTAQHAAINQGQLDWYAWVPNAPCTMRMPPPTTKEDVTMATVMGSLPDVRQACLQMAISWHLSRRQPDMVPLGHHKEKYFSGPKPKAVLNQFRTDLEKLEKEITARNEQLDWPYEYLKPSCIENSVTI
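Purified human 12hLO (150 nM final) in 25 mM Hepes, 0.01% Triton X-100, pH 7.0 was preincubated 15 min at room temperature with compound. Then 40 uM arachidonic acid was added, 30 min. Hydroperoxide was read by Fe-XO absorbance ratio 573/405 nm.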
DT40 TDP1 no CPT – qHTS for Inhibitors of human tyrosyl-DNA phosphodiesterase 1 (TDP1): qHTS in cells in absence of CPT. Potency, µM (top dose mostly 46.2 µM), inactives show at the top dose activity change, negative = growth inhibition, most hits filed as inhibitors. 420,000 compounds, 15% hits. DT40 Tdp1-/- hTDP1 cells, no CPT, ATP luminescence, 48 h; also: nearly all actives have a fitted effect of over 55% in size
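DT40 Tdp1-/-;hTDP1 cells, no CPT (DMSO vehicle only), 400 cells/well; compounds pin-transferred; ≥48 hr, 37 °C; CellTiter-Glo 30 min RT dark, luminescence read.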
RORgamma inh – qHTS for inhibitors of ROR gamma transcriptional activity | Drosophila S2 Gal4-RORgamma UAS-luciferase reporter, 20 h | Potency, µM (doses to about 53.6 µM), without a hit: at the highest dose activity change, negative = inhibition, hits mostly inhibitors | 310,000 compounds, 5.4% hits; also: nearly all actives have a fitted effect of over 60% in size
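Stably transfected Drosophila Schneider cells are the test system, with ROR gamma fused to Gal4 and luciferase under UAS control; luminescence is read after 20 hr of 700 uM copper sulfate induction at ambient temperature.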
DT40 TDP1 CPT – qHTS for Inhibitors of human tyrosyl-DNA phosphodiesterase 1 (TDP1): qHTS in cells in presence of CPT | chicken DT40 Tdp1-/-;hTDP1 cells + 20 nM CPT, ATP luminescence, 48 h | Potency, µM (doses to about 46.2 µM), inactives show at the top dose activity change, negative = growth inhibition, usual class: inhibitors | 420,000 compounds, 12% hits; also: nearly all actives have a fitted effect of over 55% in size
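Cell growth measured by CellTiter-Glo luminescence after a minimum 48 h, 37 C compound exposure with 20 nM CPT in Tdp1-knockout DT40 cells stably expressing hTDP1, seeded 400/well; qHTS titration format.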
Gal4-VP16 FLuc – VP16 counterscreen qHTS for inhibitors of ROR gamma transcriptional activity; Drosophila S2 Gal4-VP16 UAS-luciferase, luminescence, 20 h; Potency, µM (doses to about 53.6 µM), without a hit: at the highest dose activity, negative = inhibition, usual class: inhibitors; 310,000 compounds, 3.5% hits; AID 2546, 2010;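 also: Gal4-VP16 expression switched on by copper sulfate through the metallothionein promoter; nearly all actives have a fitted effect of over 50% in size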
ELG1 DNA repair – qHTS screen for small molecules that inhibit ELG1-dependent DNA repair in human embryonic kidney (HEK293T) cells expressing luciferase-tagged ELG1; HEK293T ELG1-luciferase reporter, luminescence, 16 h; DNA damage induced by 5-fluorouridine; Potency, µM (titrated, usually from 46.1 µM), for inactives: at the highest dose activity change, negative = inhibition, most hits filed as inhibitors; 330,000 compounds, 2.3% hits; AID 504467, 2011; also: nearly all actives have a fitted effect of over 55% in size
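Quantitative HTS, concentration-response format. 2,000 cells/well co-treated with 5-fluorouridine and compound, 16 hr in 5% CO2 at 37 °C; ONE-Glo luminescence read after 30 min.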
* marks the source's active call; other numbers are inactive results; ? = inconclusive; . = no result given; [ ] = remark or other dose. Most compounds without a hit are left out; they make up all but 15% or so of the library. Calls follow the shape of the dose curve; as a rule, active = well fitted curve in the direction sought with a large enough effect; inconclusive = small, poorly fitted or top-dose-only effect, or another doubt; inactive = no such curve, though single readings can be large; an effect the other way counts as inactive or inconclusive. % is scaled to controls: 0 for no effect and ±100 for the full control effect; potency is read from the fitted curve at half-maximal effect.

SMILES	12-LOX inh	DT40 TDP1 no CPT	RORgamma inh	DT40 TDP1 CPT	Gal4-VP16 FLuc	ELG1 DNA repair
CC(CCc1ccccc1)NC(=O)Cc1ccccc1 (configuration not stated)	-10%	3%	4%	2%	14%	2%
N#Cc1ccccc1NC(=O)CCN1CCCN(Cc2cccs2)CC1	-4%	.	.	.	.	.
COc1ccc(N2C(N)=NC(N)=NC2(C)C)cc1	0%	0.33µM*	-22%	?	4%	28%
COCCCNC(=O)/C(C#N)=C/c1c(N2CCN(c3cccc(Cl)c3)CC2)nc2c(C)cccn2c1=O	4%	?	15%	?	-21%	23µM*
O=C(O)COc1ccc(/C=C/C(=O)c2ccc3ccccc3c2)cc1	.	0%	1.6µM*	15%	?	0%
Cc1cccc(-n2c(N)cc(=O)[nH]c2=S)c1	-23%	3%	?	?	-3%	0%
Cn1nc(C(=O)OCC(=O)NC2CC2)c2ccccc2c1=O	-2%	.	.	.	.	.
Cn1c(SCC(=O)NCc2ccc3c(c2)OCO3)nc2scc(-c3cccs3)c2c1=O	22%	?	3%	?	3%	13µM*
C#CCN(C[C@@H]1[C@@H](OC(=O)NCCCCCC)[C@@H](OC(=O)NCCCCCC)Cn2c(=O)ccc(=O)n21)S(=O)(=O)c1ccc(C)cc1	?	3.3µM*	.	4.6µM*	.	.
CC(c1cccs1)N(C)C(=O)Cc1c[nH]c2ccccc12 (configuration not stated)	52%	.	.	.	.	.
C/C(=N\NC(=O)CCCNc1ccccc1)c1ccncc1	-13%	-21%	-28%	2%	14%	-10%
Fc1ccc(COc2ccccc2CNCc2ccncc2)cc1	-23%	26µM*	8%	?	-9%	0%
CC12CCC(C/C1=N/O)C2(C)C (configuration not stated)	28%	1%	-12%	0%	-4%	-3%
COc1ccc2c(-c3ccccc3)cc(=S)[nH]c2c1	?	-37%	1µM*	-7%	?	1%
OC(CON=C1c2ccccc2-c2ccccc21)CN1CCNCC1 (configuration not stated)	-26%	7.3µM*	-24%	12µM*	-17%	21%
COc1ccc(C(=O)Nc2cccc([N+](=O)[O-])c2)cc1Br	184%	-24%	.	0%	.	.
CCCC(=O)OCCC(C)CCC=C(C)C (configuration not stated)	135%[176 µM]	.	.	.	.	.
CC(C)C(=O)N1Cc2ccccc2CC2(CCCN(C)C2)C1 (configuration not stated)	5%[6.33 µM]	.	.	.	.	.
COc1ccc(OCCSc2nc(N)cc(=O)[nH]2)cc1	-1%	-22%	37%	-20%	?	-12%
COc1cccc(/C=N/n2c(N)c(S(=O)(=O)c3cccs3)c3nc4ccccc4nc32)c1	-5%	?	-20%	-24%	-2%	?
CCC(NC(=O)NNC(N)=S)(C(F)(F)F)C(F)(F)F	-12%	-4%	11µM*	-9%	-15%	-2%
FC(F)Oc1ccc(NC(=S)NC2CCCCCCC2)cc1	?	?	3.5µM*	?	10µM*	19%
O=C(C1CN(C(=O)c2nn(-c3ccccc3)c(=O)c3ccccc23)c2ccccc2O1)N1CCCCC1 (configuration not stated)	15%	.	.	.	.	.
CN=c1scc(-c2ccccc2F)n1/N=C/c1ccc[nH]1	-22%	?	0.022µM*	-11%	0.63µM*	?
O=C(Nc1ccc(Cl)c(C(F)(F)F)c1)c1c(F)cccc1F	-27%	.	.	.	.	.
SMILES	12-LOX inh	DT40 TDP1 no CPT	RORgamma inh	DT40 TDP1 CPT	Gal4-VP16 FLuc	ELG1 DNA repair
COc1cc(NC(=O)C2CC(c3c(F)cccc3Cl)=NO2)cc(OC)c1OC (configuration not stated)	1%	10µM*	?	?	?	?
COC(=O)c1c(NC(=O)C2COc3ccccc3O2)sc2c1CCN(Cc1ccccc1)C2 (configuration not stated)	-23%	21µM*	-39%	16µM*	2%	?
CCC(C(=O)NCc1cc2c(cc1OC)CCC2)n1cccn1 (configuration not stated)	15%	.	.	.	.	.
Cc1ccc(/C=C(\C#N)C(=O)Nc2cccc(Cl)c2)o1	1%	-14%	.	1.3µM*	.	.
CCCCn1nnnc1C(c1ccccc1)N1CCN(c2ccc(C)cc2)CC1 (configuration not stated)	0%	18µM*	.	?	.	.
COc1cccc(NC(=S)N2CCN(S(=O)(=O)c3ccccc3)CC2)c1	0%	15%	-38%	-24%	1%	-18%
Cc1ccc(Cn2c(CN3CCN(c4cccc(Cl)c4)CC3)nc3c2c(=O)n(C)c(=O)n3C)cc1	1%	?	.	18µM*	.	.
Cn1c2nc(=O)n(-c3ccccc3)c(=O)c-2nc2c1CCCC2	.	?	.	21µM*	.	.
CCOc1cccc(CNC(=O)Cn2c(C)ccc(NC(=O)NC)c2=O)c1	18%	.	.	.	.	.
CCN1C(C(=O)c2ccccc2)=C(OC(=O)c2ccccc2OC)c2ccccc2S1(=O)=O	-15%	3.3µM*	.	4.6µM*	.	.
NC(=S)N=Nc1c(O)[nH]c2ccccc12	-26%	-10%	20µM*	13%	-3%	-9%
CC1Cc2cc(S(=O)(=O)NCc3ccccc3)ccc2N1C(=O)C1CCC1 (configuration not stated)	1%	7.3µM*	-10%	21µM*	?	-17%
CN(Cc1ccc(OCC(O)CN(C)Cc2ccccc2)cc1)Cc1nccn1C (configuration not stated)	-4%	?	0%	?	-7%	-2%
CCC(NC(=O)Nc1ncccc1C)(C(F)(F)F)C(F)(F)F	0%	5%	7%[10 µM]	-3%	-3%	-4%
O=C1NC[C@@H](CCCCN2C[C@H](Cc3ccc(O)cc3)N(CC3CCCCC3)C(=O)C2=O)N(CCc2ccccc2)C1=O	2%	-5%	.	0%	.	.
